Entries with a potency or affinity are not part of this list. Records with an inconclusive call do not appear. Active and inactive are the calls of the source.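 The calls were made as follows, unless noted: active = falling signal with fitted half-maximal potency no higher than twice the top valid tested dose; inconclusive = poor fit quality, or flat fit spanning -70% to -30%; inactive = potency over limit, rising signal, or flat fit inside 30%.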
Columns and labels:
[1] = Cryptococcus neoformans growth inhibition, dose response, Alamar Blue, cherry-picks (AID 686998)
[2] = inducers of Cryptococcus neoformans cell lysis, dose response, AK release luminescence, cherry-picks (AID 687000;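 active = fitted dose curve reaches 40% lysis signal rise at or below the highest valid concentration tested for that sample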;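 also: luminescent detection of adenylate kinase leaking from lysed yeast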)
[3] = HepG2 cell cytotoxicity, dose response, cytotoxicity control, cherry-picks, set 2 (AID 687002;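 active = a dose-response fit showing signal loss, with half-maximal concentration no higher than twice the top tested dose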)
[4] = HeLa cell cytotoxicity, dose response, cytotoxicity control, ATP luminescence, cherry-pick samples (AID 687004;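 active = a fitted half-maximal concentration no higher than twice the top valid tested dose, with signal falling as cells die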)

Measured: outcome

CCC(=O)N1C[C@H](O)COC[C@@H]2O[C@@H](CC(=O)NCc3ccccc3Cl)CC[C@H]21
inactive: all assays above

O=C(c1cc(Br)ccc1Cl)N1CCN(c2ccccn2)CC1
inactive: all assays above

COc1ccccc1-c1ccc2c(c1)O[C@@H](CN(C)C(=O)c1cccnc1)[C@H](C)CN([C@@H](C)CO)S2(=O)=O
inactive: all assays above

CC=Cc1ccc2n(c1=O)C[C@H]1[C@H](CO)[C@@H](C(=O)NCc3ccc4c(c3)OCO4)[C@@H]2N1C(=O)C1CC1 (mixture of isomers)
inactive: all assays above

N#C[C@@H]1[C@@H](c2ccccc2)[C@@H](CO)N1C(=O)Cc1ccccc1
inactive: all assays above

O=C(C[C@@H]1CC[C@H]2[C@@H](COC[C@H](O)CN2Cc2cccc(C(F)(F)F)c2)O1)NCc1ccccc1
inactive: all assays above

CCS(CC)=NS(=O)(=O)c1ccc(NC(C)=O)cc1
inactive: all assays above

Cc1cccc(C)c1NC(=O)C(CCc1ccccc1)N1CCN(C)CC1 (configuration not stated)
inactive: all assays above

From PubChem BioAssay
